Screening data from PubChem.
MEKK2wt PB1 HTS: modulators of MEK5 binding to wildtype MEKK2, primary screen, biochemical, multiplex bead flow cytometry, Alexa488-MEK5; 290,000 tested, 1.1% active; binding response (% of control), % at 10 µM; Alexa488-MEK5 binding to MEKK2 WT; actives lie on both sides; Mitogen-activated protein kinase kinase kinase 2 (Homo sapiens), Q9Y2U5; AID 1531, 2009; in the data active = binding response below about 67% or above about 130%; inconclusive = no clear call, values can overlap the other calls; inactive = in between
MEKK2mut PB1 HTS: MEK5 binding signal on mutant MEKK2 PB1, primary screen, biochemical, multiplex bead flow cytometry, Alexa488-MEK5. 290,000 tested, 0.35% active. AID 1530, 2009. Alexa488-MEK5 binding to MEKK2 mutant. percent response, % at 10 µM; in the data active = percent response above about 24%, passing the limit was not always enough
UBC13 inh: UBC13 polyubiquitin chain formation inhibitors, primary screen, biochemical, TR-FRET, uHTS; AID 485273, 2010; inhibition, % at 20 µM; 330,000 tested, 0.47% active; in the data active = inhibition above about 45%, passing the limit was not always enough; inconclusive = no clear call, values can overlap the other calls
Target sequence (P61088 whole entry, looked up): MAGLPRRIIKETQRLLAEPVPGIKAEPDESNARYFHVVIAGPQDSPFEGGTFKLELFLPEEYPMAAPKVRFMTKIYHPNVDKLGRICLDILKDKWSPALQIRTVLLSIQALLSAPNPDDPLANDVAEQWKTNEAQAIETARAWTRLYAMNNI
MEKK3 PB1 HTS: modulators of MEKK3-MEK5 PB1 binding, primary screen, biochemical, wildtype MEKK3, multiplex bead flow cytometry, Alexa488-MEK5 | bead-based flow cytometry, Alexa488-MEK5 binding to MEKK3; actives lie on both sides; 0 = blocked by unlabeled MEK5, 100 = vehicle | 290,000 tested, 1.4% active | Mitogen-activated protein kinase kinase kinase 3 (Homo sapiens), Q99759 | AID 1529, 2009 | binding response (% of control), % at 10 µM;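 active = binding response more than 3 SD above or below the average of its plate-row segment, actives on both sides; inconclusive = wells at one plate position flagged as instrument error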;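 also: Alexa488 bead fluorescence after subtracting the streptavidin-only scavenger bead signal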
Rce1 inh: yeast Rce1p protease inhibitors, primary screen, biochemical, fluorescence, cell-free homogeneous; CAAX prenyl protease 2 (Saccharomyces cerevisiae (strain ATCC 204508 / S288c)), Q03530; yeast membranes, quenched prenylated peptide cleavage fluorescence; calls only; 290,000 tested, 0.27% active; AID 2563, 2010;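 active = fall in fluorescence gain of 50% or more versus controls, with final raw signal at or below 3038400; inconclusive = same 50% fall but final raw signal above 3038400; inactive = fall in fluorescence gain under 50%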;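 also: plate controls were neutral control wells for no effect and wells lacking membranes for full effect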
Starred values were filed as active, the others as inactive; i = inactive; ? = inconclusive; nt = no result shown; + = active, no number; [ ] = remark or other dose. Compounds with a hit are over-represented: about 2.5% of the library has one in this group of screens.

SMILES	MEKK2wt PB1 HTS	MEKK2mut PB1 HTS	UBC13 inh	MEKK3 PB1 HTS	Rce1 inh
CCOc1ccccc1NC(=O)CSc1nnc2ccc(-c3ccncc3)nn12	98	-4	0	103	i
Cc1ccc(Nc2nc(-c3ccc(S(=O)(=O)N4CCOCC4)cc3)cs2)cc1	97	-5	1	101	i
CC1=C(C)C(C)=C(C#N)C(=C(C#N)C#N)N1	98	0	31	102	+
Cc1ccc(NC(=O)COC(=O)CCc2nc3ccccc3c(=O)[nH]2)cc1Cl	96	-1	20	99	i
Cc1cccc(C(=O)N2CCc3cc(-c4csc(NC(=O)CN5CCCC5)n4)ccc32)c1	121	25*	8	105	i
NC(=O)c1ccc(Oc2ccc(C(N)=O)cc2)cc1	100	1	-3	97	i
CCOC(=O)c1nnn2c1nc(N1CCOCC1)c1ccccc12	97	-4	2	95	+
O=C1c2ccccc2OC2(C=Cc3ccccc3O2)N1Cc1ccccc1 (configuration not stated)	nt	nt	6	nt	i
COc1ccc(/C=N/NC(=O)c2ccc3c(c2)OCCO3)cc1[N+](=O)[O-]	88	-4	-4	95	i
OCCNc1ncnc2c1sc1nc(N3CCOCC3)c3c(c12)CCC3	106	-1	12	99	i
Cc1c(Cl)c([N+](=O)[O-])nn1CC(=O)N1CCCc2ccccc21	98	2	8	102	+
CC(=O)C(C)Oc1ccc2c3c(c(=O)oc2c1)CCCC3 (configuration not stated)	116	5	3	113	+
C[C@H]1COc2c(N3CCN(C)CC3)c(F)cc3c(=O)c(C(=O)O)cn1c23	112	5	6	111	+
COc1ccc2c(c1)nc(SCC(=O)C(C)(C)C)n2C	105	6	-4	102	i
N#C/C(=C/c1ccc(-c2ccccc2)o1)c1nc(-c2cccs2)cs1	nt	117*	nt	98	nt
COc1ccc(-c2cn3ccccc3n2)cc1[N+](=O)[O-]	98	-2	-4	97	+
Cc1cc(N2C(=O)C3C4C=CC(C4)C3C2=O)ccc1NC(=O)c1cccs1 (configuration not stated)	100	-1	-3	103	+
CCOc1ccc2c(c1)c1nc3ccccc3nc1n2C	100	-2	nt	101	i
N=C1C(c2ccccc2)=C(O)CN1CCCO	105	-3	-26	120	i
CCn1c(=O)c(-c2ccccc2)c(O)c2ccccc21	99	-2	6	96	+
Cc1ccc(CN2CC34C=CC(O3)C(C(=O)NCc3ccc5c(c3)OCO5)C4C2=O)cc1 (configuration not stated)	125	8	-9	128*	i
COC(=O)C1CCCN1S(=O)(=O)c1ccc2ccccc2c1 (configuration not stated)	102	2	4	102	+
CC(C)[C@H](N)c1cn([C@@H](CO)C(=O)N2CCNCC2)nn1	nt	nt	-2	nt	nt
OCCC1CN(Cc2cccn2-c2cccnc2)CCN1C1CCCCC1 (configuration not stated)	88	-8	-10	91	i
Cc1ccc(S(=O)(=O)n2cc(-c3ccccc3)c3ccccc32)cc1	nt	nt	-3	nt	nt
CCN(CC)CCn1c2ccccc2c2nc3ccccc3nc21	100	1	-46	99	i
COc1ccc(CN(C2CCCC2)S(=O)(=O)c2ccc(-n3cnnn3)c(OC)c2)cc1OC	95	0	-2	96	+
Cc1cc(C)n2cc(CSc3nncn3C)nc2n1	94	-6	15	95	+
CCC1CCCCN1CCCNC(=O)c1ccc(/C=C2/Sc3ccccc3NC2=O)cc1 (configuration not stated)	151*	15	41	104	i
